Our source for the inhibition values is PubChem BioAssay AID2736 (Broad Institute, 2010).

Molecules are shown by their SMILES. Some of the results follow. Unmarked numbers belong to inactive results. Calls of active or inactive are those of the source.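 Rule for the calls: active = every replicate shows more than 75% inhibition of signal versus neutral control wells; inconclusive = half to three quarters of replicates exceed 75% inhibition; inactive = fewer than half of replicates exceed 75% inhibition.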

The test in a line: Vibrio harveyi AI-2 signaling luminescence modulation – JMH597 strain, confirmation (AID 2736). Particulars: Vibrio harveyi JMH597 AI-2 quorum sensing luminescence, 9 h; at 7.5 µM; active compounds read high; luxN and CqsS knockout, AI-2 only.
As to `Cc1ccccc1NC(=O)CCOc1ccccc1`, the inhibition is 91.6% (active).

On to `O=C1COc2ccc(S(=O)(=O)Nc3ccc(OC(F)(F)F)cc3)cc2N1`, for which the inhibition was 99.2% (active).

For the molecule `O=C(Cn1cnc2ccccc2c1=O)Nc1cccc(S(=O)(=O)N2CCCCC2)c1`, the inhibition is 88.6% (active).

On to `O=C(COC(=O)C1CCCCC1)Nc1ccc([N+](=O)[O-])cc1`, for which the inhibition was 95.3% (active).

In the case of `O=C(c1cc(-c2cccc(O)c2)on1)N1CCc2ccccc2C1`, the inhibition is 94.4% (active).

Regarding `CC(C)(C)c1ccc(OC2=CS(=O)(=O)c3ccccc32)cc1`, the inhibition is 96.6% (active).

`CCOc1ccc(/C=N/NC(N)=S)cc1`: the inhibition is 94.3% (active).

Take `O=C(/C=C/c1ccc2c(c1)OCO2)NCc1ccc(F)cc1`: the inhibition is 94.2% (active).

As for `Cc1ccc(NS(=O)(=O)c2ccc3c(c2)NC(=O)CO3)cc1`, the inhibition is 95% (active).

In the case of `CN(Cc1cnccn1)C(=O)c1cc(COc2cccc(C(F)(F)F)c2)on1`, the inhibition was 97.2% (active).

For the molecule `COc1ccc(/C(N)=N/OC(=O)Cc2ccccc2)cc1`, the inhibition was 96% (active).

`Cc1cc(C(=O)OCC(=O)Nc2ccc(F)c(F)c2)c(C)o1`: the inhibition is 97.8% (active).

As for `S=C(NCc1ccc(Cl)cc1)NC1CCCCC1`, the inhibition is 95.5% (active).

Take `O=C(CCC(=O)c1cccs1)Nc1nc2ccccc2s1`: the inhibition was 97.8% (active).

In the case of `Cc1ccc(Oc2cnn(-c3ccccc3)c(=O)c2Br)cc1`, the inhibition is 99.3% (active).

Take `Cc1nn(CC(=O)Nc2ccc(F)cc2)c(=O)c2ccccc12`: the inhibition is 99% (active).

As to `CC(=O)c1cccc(OCc2cc(C(=O)NC(C)Cc3cccnc3)no2)c1` (stereo not drawn), the inhibition is 95.5% (active).

For the molecule `Cc1ccsc1C(=O)OCC(=O)c1cc2ccccc2o1`, the inhibition was 96.8% (active).

Turning to `COc1cccc(NC(=O)NCc2ccc(F)cc2)c1`, the inhibition was 95.3% (active).

Regarding `Cc1cc(CN(C)C(=O)c2cc(COc3ccc(C)c(C)c3)on2)n[nH]1`, the inhibition is 97.5% (active).

Take `N/C(=N\OC(=O)CCc1ccccc1)c1cccnc1`: the inhibition was 93.1% (active).

With `CCOC(=O)c1nn(-c2cccc(C)c2)cc1C(=O)c1ccccc1`, the inhibition was 93.5% (active).

`COC(=O)c1ccc(SCc2ccccc2)nc1`: the inhibition is 97.3% (active).

Turning to `Cc1ccc(NC(=O)C2CC2c2ccccc2)cc1` (stereo not drawn), the inhibition is 94.7% (active).

Take `O=S(=O)(Nc1cccc(Oc2ccc(Cl)cc2)n1)c1ccc(F)cc1`: the inhibition was 99.7% (active).

Turning to `O=C(Nc1ccc(F)c(Cl)c1)C1CCN(S(=O)(=O)c2cccnc2)CC1`, the inhibition was 98.4% (active).

Regarding `O=C(/C=C/c1ccc2c(c1)OCCO2)c1ccc(O)cc1`, the inhibition is 95.7% (active).

`CC(CNc1ccc([N+](=O)[O-])cc1)NC(=O)c1ccccc1Br` (stereo not drawn): the inhibition was 8.81%.

Consider `Cc1ccccc1C(=O)Nc1ccc(N2CCCCCC2)cc1`, for which the inhibition was 94.5% (active).

As for `Cc1ccc(Cc2nc(-c3cccc(C)c3)no2)cc1`, the inhibition is 94.6% (active).

On to `O=C(COc1ncnc2ccccc12)NC(=O)NCc1ccccc1`, for which the inhibition is 96.5% (active).

For the molecule `Cc1cccc(CSc2ccc(-c3cccs3)nn2)c1`, the inhibition was 96.9% (active).

With `COC(=O)C1CCN(C(=O)c2ccc3oc(Cc4ccc(Cl)cc4)nc3c2)CC1`, the inhibition is 96.4% (active).

Usually inhibition stands for the relative decrease from the control value, in per cent.
